Measured values: PubChem BioAssay AID588726 (The Scripps Research Institute Molecular Screening Center, 2011)
Screen size: about 360,000 compounds; about 8,200 (2.3%) were called active. No stated cut-off is given here; in the data, active means inhibition above about 27%; inactive means the rest. This excerpt belongs to a sample that is enriched for actives.

target: Fructose-bisphosphate aldolase (Mycobacterium tuberculosis (strain ATCC 25618 / H37Rv)) (UniProt P9WQA3); assay: Mtb FBA enzyme inhibitors, primary screen, biochemical, fluorescence, strain H37Rv (AID 588726);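 further: 0% = vehicle and 100% = reference inhibitor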; conditions: purified M. tuberculosis FBA, fluorescence read-out, at 1 µM, stronger effect = higher value
Sequence (P9WQA3 whole entry, looked up): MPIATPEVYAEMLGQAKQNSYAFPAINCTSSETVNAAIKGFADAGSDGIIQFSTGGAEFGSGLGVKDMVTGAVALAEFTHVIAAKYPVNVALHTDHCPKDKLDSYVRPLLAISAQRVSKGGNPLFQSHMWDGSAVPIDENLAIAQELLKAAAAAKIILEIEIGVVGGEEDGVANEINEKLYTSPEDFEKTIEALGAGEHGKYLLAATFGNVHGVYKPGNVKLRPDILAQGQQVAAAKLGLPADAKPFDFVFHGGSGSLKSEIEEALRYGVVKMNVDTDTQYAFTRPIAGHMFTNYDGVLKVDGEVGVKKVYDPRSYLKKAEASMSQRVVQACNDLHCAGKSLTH

Row | Compound | inhibition
1 | Cc1cccc2c1-c1sc(C(=O)NCCCN3CCc4ccccc4C3)cc1CO2 | 90.4% (active)
2 | CCC(Cc1ccccc1)NC(=O)C1CCCCC1 (configuration not stated) | -3.87% (inactive)
3 | O=C(COC(=O)/C=C/c1ccc(Cl)cc1)NC1CCS(=O)(=O)C1 (configuration not stated) | -2.05% (inactive)
4 | COc1cc2[nH]c(=O)n(CCC(=O)NC3CCN(Cc4ccccc4)CC3)c(=O)c2cc1OC | 5.35% (inactive)
5 | COCCn1c(=O)[nH]c2cc(C(=O)NCc3cccnc3)ccc2c1=O | 12.2% (inactive)
6 | COc1cc(OC)c(C2=NOC(C(=O)Nc3c(C)n(C)n(-c4ccccc4)c3=O)C2)cc1Cl (configuration not stated) | -0.74% (inactive)
7 | C[C@H](NC(=O)c1ccccc1Cl)C(=O)OCCOc1cccc(Cl)c1 | 4.6% (inactive)
8 | CCOc1c2ccc(C(=O)NC3CCCc4ccccc43)cc2nn1CC (configuration not stated) | 42.8% (active)
9 | COc1ccc(N2CCN(C(=O)COc3ccc4c(C)cc(=O)oc4c3)CC2)cc1 | 14.8% (inactive)
10 | CSCCNC(=O)c1ccc2nc(Cc3ccccc3F)oc2c1 | 3.27% (inactive)
11 | COCC1CCN(C(=O)c2ccc3oc(Cc4ccccc4)nc3c2)C1 (configuration not stated) | 2.73% (inactive)
12 | O=C(NC1CC2CCCC(C1)N2C(=O)N1CCCCC1)C1CCCCC1 (configuration not stated) | 2.38% (inactive)
13 | COc1ccc(C(F)(F)F)cc1N/C=C\c1nnnn1-c1ccc(C)cc1 | 1.79% (inactive)
14 | CCOC(=O)CSc1nc2c(c(=O)n(Cc3ccccc3Cl)c(=O)n2C)n1C | 88% (active)
15 | COc1ccc(NC(=O)c2cc3nc(-c4ccccc4)cc(C)n3n2)cc1OC | 1.45% (inactive)
16 | CCCCC(CC)CNC(=O)CCCCn1c(=O)[nH]c2ccsc2c1=O (configuration not stated) | -2.17% (inactive)
17 | O=C(CCCN1C(=O)c2cccc3cccc(c23)C1=O)N1CCN(Cc2ccc3c(c2)OCO3)CC1 | 10.2% (inactive)
18 | CCN(C(=O)COC(=O)c1c(C)nn(-c2ccccc2)c1Cl)c1c(N)n(Cc2ccccc2)c(=O)[nH]c1=O | -2.12% (inactive)
19 | O=C(O[C@H]1[C@H](Cc2ccccc2)NS(=O)(=O)[C@H]2C[C@@H]3C=C[C@]12O3)c1ccc([N+](=O)[O-])cc1 | 1.68% (inactive)
20 | Cc1cc(=O)oc2cc(OC(C)C(=O)NCCc3ccc(S(N)(=O)=O)cc3)ccc12 (configuration not stated) | 20.4% (inactive)
21 | COc1ccc(Cl)cc1NC(=O)c1cccc(N2C(=O)C3CC=CCC3C2=O)c1 (configuration not stated) | -2.03% (inactive)
22 | CCOC(=O)Cn1c(=O)n(Cc2ccc(OC)cc2)c(=O)c2cccnc21 | 99.3% (active)
23 | Cc1noc(C)c1CCC(=O)O | 1.72% (inactive)

Row | Compound | inhibition
24 | COc1ccc(C2C3=C(CCCC3=O)N(CC(=O)O)C3=C2C(=O)CCC3)cc1 | 47.7% (active)
25 | COc1cccc(NC(=O)[C@H](Cc2c[nH]c3ccccc23)NC(=O)[C@@H]2Cc3ccccc3CN2)c1 | 10.6% (inactive)
26 | CCCCC1N2CC3([N+](=O)[O-])CN1CC([N+](=O)[O-])(C2)C3(C)C (configuration not stated) | 2.82% (inactive)
27 | COc1ccc(NC(=O)C2(C)Cc3c(-c4cccc(NC(C)=O)c4)ccnc3O2)cc1 (configuration not stated) | 5.4% (inactive)
28 | CCN(CC)C(=O)Oc1ccc(NC(=O)N2CCOCC2)cc1 | -0.07% (inactive)
29 | O=C(CCCCCn1c(=S)[nH]c2ccsc2c1=O)NC1CCCCC1 | 3.56% (inactive)
30 | COc1ccc(-c2cc(C(=O)n3cnc4ccccc43)c3ccccc3n2)cc1 | 113% (active)
31 | CC1(C)CC2CC(C)(CN2c2ncnc3ccc(Br)cc23)C1 (configuration not stated) | 6.02% (inactive)
32 | CS(=O)(=O)N(Cc1ccccc1Cl)c1ccc(C(=O)NCc2cccnc2)cc1 | -3.74% (inactive)
33 | CC(=O)Oc1cc2c(C(=O)NCCN3CCOCC3)c(C)oc2c2ccccc12 | 0.36% (inactive)
34 | CCOC(=O)c1c(C)c(C(=O)NCCc2ccc(S(N)(=O)=O)cc2)c(C)n1CC | -2.42% (inactive)
35 | Cc1ccc2nc(-c3ccco3)c(Cc3cccc(Cl)c3)n2c1 | 30.3% (active)
36 | CN(Cc1ccccc1Cl)C(=O)C1CCC(=O)N(CCc2cccc(F)c2)C1 (configuration not stated) | -0.04% (inactive)
37 | COc1cccc(NS(=O)(=O)c2ccc(-c3coc(C)n3)cc2)c1 | -2.5% (inactive)
38 | O=C(NCCN1CCOCC1)c1ccc2c(c1)N(Cc1ccc(Cl)cc1)CCS2 | 32.2% (active)
39 | Nc1ccc2c(c1)C(O)c1ccc(Cl)cc1-2 (configuration not stated) | 0.95% (inactive)
40 | CNS(=O)(=O)c1cccc(C(=O)NC2CCCc3ccccc32)c1 (configuration not stated) | 5.34% (inactive)
41 | Clc1cccc(Cc2c(-c3cccc(Cl)c3)nc3ccc(Cl)cn23)c1 | 6.59% (inactive)
42 | C/C(=N\NC(=O)c1cc(-c2ccc(O)cc2)nc2ccccc12)c1cccnc1 | 0.88% (inactive)
43 | Cc1nc2scc(-c3cccs3)c2c(=O)n1N | -0.89% (inactive)
44 | CCN(CC(=O)NCCc1ccccc1)S(=O)(=O)c1ccc(C)cc1 | -0.83% (inactive)
45 | CCOC(=O)c1c(N)n(CCN2CCOCC2)c2nc3ccccc3nc12 | 113% (active)
46 | CCN(CC(=O)Nc1cc(Cl)ccc1C)C(=O)CSCc1ccc(C)cc1 | 2.85% (inactive)

Row | Compound | inhibition
47 | COc1cccc(NC(=O)c2cc(S(=O)(=O)N3CCc4ccccc43)cn2C)c1 | -0.54% (inactive)
48 | O=C(CN1CCC(O)(c2cccc(C(F)(F)F)c2)CC1)NCCc1ccccc1 | -2.53% (inactive)
49 | CCn1c(=N)c(S(=O)(=O)c2ccc(F)cc2)cc2c(=O)n3ccccc3nc21 | 20.8% (inactive)
50 | Cc1cccc(C(=O)NC(=S)N2CCN(c3ccc([N+](=O)[O-])cc3)CC2)c1 | -0.47% (inactive)
51 | COc1ccc2c(c1)CCc1c(C(=O)N3CCCC3)noc1-2 | 0.6% (inactive)
52 | O=C(COc1ccc(Cl)cc1)NCc1nnc(SCC(=O)NCC2CCCO2)o1 (configuration not stated) | 5.04% (inactive)
53 | CCS(=O)(=O)Nc1ccc(C2=NN(S(=O)(=O)c3ccc(F)cc3)C(c3ccco3)C2)cc1 (configuration not stated) | -0.61% (inactive)
54 | CCN(CC)c1ncnc2c1ncn2[C@H]1CN(Cc2cccs2)C[C@@H](CO)O1 | 1.17% (inactive)
55 | C[C@H](O)[C@@H]1C(=O)N2CCc3ccc(N4CCOCC4)cc3[C@@H]2C[C@@H]1N(C)C(=O)C(C)(C)C | 7.29% (inactive)
56 | COc1ccccc1N(C)S(=O)(=O)c1ccc(C(=O)N2CCC(C(N)=O)CC2)cc1 | 2.31% (inactive)
57 | CC(C)=CCCC1(C)C=Cc2c(ccc3c2[nH]c2cc(O)c(C)cc23)O1 (configuration not stated) | -3.09% (inactive)
58 | O=c1cc(CN2CCN(S(=O)(=O)/C=C/c3ccccc3)CC2)c2ccc(O)cc2o1 | 137% (active)
59 | CCOC(=O)c1cnc(COc2ccccc2Cl)[nH]c1=O | 3.61% (inactive)
60 | CCCn1nc2cc(C(=O)NCc3ccccc3)ccc2c1OCC | 57.5% (active)
61 | Cc1cc(=O)oc2cc(OCC3CC(c4ccccc4Cl)=NO3)ccc12 (configuration not stated) | 9.86% (inactive)
62 | CC(=O)NS(=O)(=O)c1ccc(NC(=O)/C=C/c2ccccc2Cl)cc1 | 6.43% (inactive)
63 | CCOC1CS(=O)(=O)CC1OCC (configuration not stated) | -0.21% (inactive)
64 | Cc1oc(-c2ccccc2F)nc1CS(=O)CC(=O)NCCN1CCCCC1C (configuration not stated) | -1.66% (inactive)
65 | CCN(CC)CCCNC(=O)c1cc(-c2cccc(Cl)c2)on1 | 0% (inactive)
66 | COc1ccc(-c2cc(C(=O)N(C)Cc3ccccc3)c3ccccc3n2)cc1 | 69.9% (active)
67 | O=C(CSc1ncccn1)N1CCCC1 | 1.75% (inactive)
68 | CCCc1cc(=O)n2[nH]c(C)c(-c3ccc(Cl)cc3)c2n1 | 27.5% (active)
69 | COc1ccc(CCNS(=O)(=O)c2ccc(F)cc2)cc1OC | 0.71% (inactive)

Row | Compound | inhibition
70 | O=C(N/N=C/c1cccc([N+](=O)[O-])c1)C1CC(=O)N(c2ccc(Br)cc2)C1 (configuration not stated) | 2.78% (inactive)
71 | Cc1ccccc1N1C(=O)C(Oc2ccc(Cl)cc2)C1CNCC1CCCO1 (configuration not stated) | -3.19% (inactive)
72 | CC(C)c1cc(NCc2ccccn2)n2c(nc3ccccc32)c1C#N | 17.6% (inactive)
73 | CSc1c(SCc2ccccc2)cnn(Cc2ccccc2)c1=O | -0.17% (inactive)
74 | COC(=O)c1ccc([C@@H](O)[C@H](C)C(=O)CC(=O)OC(C)(C)C)cc1 | 0.55% (inactive)
75 | COC(=O)c1c(C(=O)OC)c(-c2cccc(C)c2)n2c1CS(=O)C2 (configuration not stated) | -0.62% (inactive)
76 | O=C(NCc1ccccc1)c1onc(CSc2nc3ccccc3[nH]2)c1C(=O)NCc1ccccc1 | 27.9% (active)
77 | Cc1nc(C(=O)NCc2ccccc2)sc1C1(C)CC(c2cccnc2)=NO1 (configuration not stated) | -0.93% (inactive)
78 | S=c1[nH]cc(-c2ccc(Cl)cc2)n1-c1ccccc1 | -0.17% (inactive)
79 | C[C@H]1CN([C@@H](C)CO)C(=O)CCCn2nncc2CO[C@@H]1CN(C)S(=O)(=O)c1cccc(C#N)c1 | 1.03% (inactive)
80 | Cn1c(C(=O)NCCN2CCc3ccccc3C2)cc2c(=O)[nH]c3ccccc3c21 | 5.1% (inactive)
81 | Cc1ccc(Cn2c(C)c3cnn(CC(=O)NCCN4CCOCC4)c(=O)c3c2C)cc1 | -0.73% (inactive)
82 | Cc1c(OC(C)C(=O)NCC2CCC(C(=O)O)CC2)ccc2c1oc(=O)c1ccccc12 (configuration not stated) | 11.2% (inactive)
83 | C#CCCOC(=O)N1C2=NC(C(=O)OC)=C(C(=O)OC)[C@@H]3N(C)c4ccc(OC)cc4[C@]23C[C@H]1C(=O)OC | 5.83% (inactive)
84 | COc1ccc(N(C(=O)c2snc(C(N)=O)c2N)C(C(=O)NC2CCCC2)c2ccc(C)o2)c(OC)c1 (configuration not stated) | 2.34% (inactive)
85 | COC(=O)CSc1nc(C)c2ccc(OC)cc2n1 | 30.8% (active)
86 | CCOC(=O)COc1nc(C)cc(C(F)(F)F)c1C#N | 75.7% (active)
87 | COc1ccc(C2c3c(C)nn(-c4ccccc4)c3NC(=O)N2c2ccccc2)cc1 (configuration not stated) | -0.42% (inactive)
88 | C/C(N)=C(/C#N)C(=O)COC(=O)c1cc(-c2ccc(C)cc2)nc2ccccc12 | 0.39% (inactive)
89 | CC(=O)Nc1ccc(S(=O)(=O)Nc2cc(C)cn(Cc3ccc(C)cc3)c2=O)cc1 | -0.45% (inactive)
90 | O=C(Nc1c(-c2ccccc2)nc2c(Br)cc(Br)cn12)c1ccco1 | 1.02% (inactive)
91 | COC(=O)c1cc2n(n1)CCCNC2=O | 3.15% (inactive)
92 | CCCN(CCC)CCCNC(=O)CNC(=O)c1nn(-c2ccc(OC)cc2)c(=O)c2ccccc12 | 1.04% (inactive)
